According to paper PMC5540273 (PLoS ONE, 2017):

System: T1, LKB1
T1 construct: gene STK11
Settings: concentration: 1 μM, replicates: in singlicate; n = 1
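Also: KINOMEscan kinase panel screen.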

Structure (SMILES) | %Inh [%]
COc1cccc(NC(=O)Nc2ccc(C)c(-c3ccc(C(=O)Nc4ccncc4)cc3)c2)c1 [GSK1398474] | 0
CS(=O)(=O)Cc1ccc(Nc2nccc(-c3c(-c4cccc(NC(=O)C5CCCCC5)c4)nn4ncccc34)n2)cc1 [GSK350559] | 0
COc1ccc(Nc2nccc(-c3ccc(NC(=O)c4cc5cc(F)ccc5[nH]4)cc3)n2)cc1 [GSK1229496] | 15
Cc1cccc2c(-c3ccncn3)c(-c3ccc(F)cc3)nn12 [GW515532] | 0
NS(=O)(=O)c1cccc(N/C=C2\C(=O)Nc3ccc(S(=O)(=O)Cc4c(Cl)cccc4Cl)cc32)c1 [GSK398099] | 0
O=C(Nc1n[nH]c2nc(-c3ccco3)c(Br)cc12)C1CCN(Cc2ccccc2)C1.O=C(O)[C@H](O)[C@@H](O)C(=O)O (stereo not drawn) [SB-742034] | 37
COc1ccc(-c2coc3ccc(-c4nnc(C)o4)cc23)cc1 | 5
O=c1cc(N2CCOCC2)nc2n(Cc3ccccc3F)ccn12 [GSK2297428] | 5
COC(=O)c1cccc(NC(=O)NC2CCN(c3ccnc(Nc4ccc(F)cc4)n3)C2)c1 (stereo not drawn) [GSK1379725] | 0
Cc1c(Cn2c(C)c(C)n3c(=O)cc(N4CCOCC4)nc23)cccc1C(F)(F)F [GSK2328680] | 18
CNC(=O)c1ccc(C)c(-n2c(C)cc(OCc3ccc(F)cc3F)c(Br)c2=O)c1 | 0
COc1ccc(Nc2nccc(N3CCC(NC(=O)c4cc5ccccc5s4)C3)n2)cc1 (stereo not drawn) [GSK1379738] | 0
